# According to PubChem BioAssay (NCI):
# Compounds without any hit were thinned out: in the full panel of roughly 79,000, 15% have a hit. Activity calls are given as the source filed them. No stated cut-off is given here; in the data, active means growth inhibition above about 70%; inactive means the rest.
# Assay: NCI Yeast Anticancer Drug Screen. Data for the cln2 rad14 strain (AID 165);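 further: 0% = growth equal to vehicle treated cultures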
# Details: S. cerevisiae cln2 rad14 strain, at 50.0 µM, hits give high values
# Method in brief: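 Test compounds were added to cln2 rad14 yeast cultures; inhibition of growth was then determined by comparison with vehicle treatment.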
row,SMILES,growth inhibition
1,CCOC(=O)/C(=N/Nc1ccc(C)cc1)N1C(=S)C=C(C)NN(C)C1=S,-13.3% (inactive)
2,NC1=NN(c2ccccc2)C(=O)C1/C(=N\NC(=O)c1cc2ccccc2cc1O)C(=O)Nc1ccc(Cl)c(Cl)c1 (configuration not stated),31.6% (inactive)
3,Cc1c(C(=O)Nc2ccc(Cl)c(C(F)(F)F)c2)oc2cc(O)ccc2/c1=N\NC(N)=S,-7.85% (inactive)
4,CCCCC(=O)N/N=C\c1cc(Cl)ccc1[N+](=O)[O-],33.2% (inactive)
5,COc1cccc2c1[C@@]1(C)C3C(=O)OC(C)(c4ccccc43)[C@@]1(C)C2=O (some centres not stated),23.1% (inactive)
6,CCOC(=O)c1c(C)nc(C)c(C(=O)OCC)c1-c1ccnc2ccccc12,-13% (inactive)
7,CN/N=C(/Cc1occc(=O)c1O)C(=O)Nc1ccc(C)c(C)c1,3.15% (inactive)
8,CN(C)Cc1cc(C(C)(C)C)cc(CN(C)C)c1O,-20.1% (inactive)
9,CC(N)C(O)C(C)C(=O)O (configuration not stated),44.5% (inactive)
10,CC(=O)Oc1ccc2c(c1)CCC1C2CCC2(C)CC(OC(C)=O)CC12 (configuration not stated),2.95% (inactive)
11,COC(=O)NC(Nc1ccc(C)cc1)(C(F)(F)F)C(F)(F)F,5.9% (inactive)
12,O=C(Nc1ccccc1Cl)OCCOc1ccccc1,-19.1% (inactive)

# Assay: NCI Yeast Anticancer Drug Screen. Data for the bub3 strain (AID 167)
# Details: S. cerevisiae bub3 mutant strain, at 50.0 µM, hits give high values
# Method in brief: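 Part of a panel of yeast mutants defective in DNA damage repair or cell cycle regulation. Each strain is grown with compound, and inhibition is calculated relative to solvent-treated cultures.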
row,SMILES,growth inhibition
1,O=[N+]([O-])c1ccc(OCc2ccccc2)c(Cl)c1,46.3% (inactive)
2,CCC(O)(Cc1ccc(OC)cc1)c1ccc(OC)cc1 (configuration not stated),11.7% (inactive)
3,COc1ccc(N=C(N)N=C(N)N)cc1,-2.65% (inactive)
4,O=C1NC(=O)C(CCI)N1 (configuration not stated),-15.2% (inactive)
5,C[C@H]1C[C@H]2[C@@H]3CC[C@@]4(OCC4=O)[C@@]3(C)C[C@H](O)[C@]2(F)[C@@]2(C)C=CC(=O)C=C12,17.4% (inactive)
6,O=C(Nc1ccc(Cl)cc1)c1ccc(Cl)cc1Cl,13.7% (inactive)
7,O=C(NO)c1ccc(Cl)cc1Cl,18.6% (inactive)
8,C(=C1\COC(c2ccccc2)=N1)/c1ccc2c(c1)OCO2,-5% (inactive)
9,CC(C)CCCC(C)C1CCC2C3CC=C4CC(OCCC(C)C)CCC4(C)C3CCC12C (configuration not stated),98.1% (active)
10,O=S(=O)(O)SCC1=NCCCCN1,-14.4% (inactive)
11,Clc1ccc(OCc2nnc3n2N=C(c2ccc(Br)cc2)CS3)cc1,-5% (inactive)
12,NC(=S)Cc1ccccn1,-4.45% (inactive)
13,O=C1CC2CCCCC2CC1c1ccccc1 (configuration not stated),-22.5% (inactive)
14,O=C(OC1CCCCC1)C(=O)OC1CCCCC1,-5.45% (inactive)
15,BrC1CC1(c1ccccc1)c1ccccc1 (configuration not stated),3.65% (inactive)
16,Cc1ccc(N)c(C#N)c1,-5% (inactive)
17,C[C@H](C(=O)C12CC3CC(CC(C3)C1)C2)[C@H](O)c1ccccc1,-11.5% (inactive)
18,CCCCS(=O)(=O)CCC(N)C(=O)O (configuration not stated),-4.75% (inactive)
19,CC1CC[N+](C)([B-](F)(F)F)CC1 (configuration not stated),2.45% (inactive)
20,NC(=O)/C(N=Nc1ccccc1)=N\Nc1ccccc1,95.5% (active)

row,SMILES,growth inhibition
1,Nc1ncnc2c1nnn2CCCCCC(=O)O,11.8% (inactive)
2,Nc1ccc(S(=O)(=O)c2ccc(Nc3ccnc4cc(Cl)ccc34)cc2)cc1,1.6% (inactive)
3,O=C1NC(=O)C(c2cccc(F)c2)N1 (configuration not stated),4.7% (inactive)
4,O=C(NNC(=O)c1cccc(Br)c1)c1ccccc1,-7.15% (inactive)
5,CC(=O)OCC1OCOC2C(COC(C)=O)OCOC12 (configuration not stated),3.85% (inactive)
6,C[Si](C)(C)N1N=NC2C(=O)N(c3ccccc3)C(=O)C21 (configuration not stated),0.4% (inactive)
7,C=CCCCCCCCCC(=O)NCc1cccnc1,6.8% (inactive)
8,CC(=O)c1ccc(CCCCc2ccc([N+](=O)[O-])cc2)cc1,18.2% (inactive)
9,CCOC(=O)/C(=N/Nc1ccc(C)cc1)N1C(=S)C=C(C)NN(C)C1=S,-19.7% (inactive)
10,NC1=NN(c2ccccc2)C(=O)C1/C(=N\NC(=O)c1cc2ccccc2cc1O)C(=O)Nc1ccc(Cl)c(Cl)c1 (configuration not stated),6.95% (inactive)
11,Cc1c(C(=O)Nc2ccc(Cl)c(C(F)(F)F)c2)oc2cc(O)ccc2/c1=N\NC(N)=S,-7.35% (inactive)
12,CCCCC(=O)N/N=C\c1cc(Cl)ccc1[N+](=O)[O-],7.7% (inactive)
13,COc1cccc2c1[C@@]1(C)C3C(=O)OC(C)(c4ccccc43)[C@@]1(C)C2=O (some centres not stated),-4.1% (inactive)
14,CCOC(=O)c1c(C)nc(C)c(C(=O)OCC)c1-c1ccnc2ccccc12,-3.95% (inactive)
15,CN/N=C(/Cc1occc(=O)c1O)C(=O)Nc1ccc(C)c(C)c1,7.35% (inactive)
16,CN(C)Cc1cc(C(C)(C)C)cc(CN(C)C)c1O,-36.4% (inactive)
17,CC(N)C(O)C(C)C(=O)O (configuration not stated),35% (inactive)
18,CC(=O)Oc1ccc2c(c1)CCC1C2CCC2(C)CC(OC(C)=O)CC12 (configuration not stated),0.8% (inactive)
19,COC(=O)NC(Nc1ccc(C)cc1)(C(F)(F)F)C(F)(F)F,-2.65% (inactive)
20,O=C(Nc1ccccc1Cl)OCCOc1ccccc1,17.2% (inactive)
